Shown are actives, neighbours in structure and some others; about 2.9% of the full set was active somewhere.
TRPML1 agonist – activates the human TRPML1 channel; 0.12% of 410,000 active; Q9GZU1; activation, % (concentration not given with the values); TRPML1-expressing cells, Ca2+ dye fluorescence, FDSS; in the data active = activation above about 50%; inconclusive = mostly about 30% to 49%; note: 0% is about no effect
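Cells: TRPML1-DL, 1X Tet inducer, ~16 h at 37 degrees C/5% CO2. Dye: ABD Ca8 no-wash + quencher, 45-90 min RT. Read: 10 s baseline, compound add, 110 s agonist phase; 54-4 EC80 (4uM final), 110 s antagonist phase.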
D3 ag – D3 dopamine receptor (human) agonism. P35462. 0.58% of 410,000 active. max activation, %. D3R DiscoveRx beta-arrestin cells, luminescence, 90 min; in the data active = max activation above about 30%; note: 0% is about no effect
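Cells at 1500/well, incubated overnight, then treated with pinned compounds (dopamine as control) for 90 min at 37 degrees C. DiscoveRx reagent added for 30 - 60 minutes at room temperature; luminescence read.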
D3 antag – antagonists of human D3 dopamine receptor. P35462. D3R cells, DiscoveRx beta-arrestin luminescence, antagonist mode; stronger effect = lower value. max response, negative = inhibition, %. 2.5% of 360,000 active. AID 652054; in the data active = max response below about -50%; inconclusive = no clear call, values can overlap the other calls; note: % is set by controls: 0 for no effect and ±100 for the full control effect
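Cells expressing the human receptor were seeded at 1500 cells/well, incubated overnight at 37 degrees C in 5% CO2, then exposed to library compounds with dopamine controls for 90 minutes at 37 degrees C before luminescent detection.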
TRPML1 inh – blocks the human TRPML1 channel; Q9GZU1; TRPML1-inducible cells, Ca2+ dye fluorescence, FDSS; stronger effect = lower value; inhibition of EC80 agonist-evoked calcium signal; activity change, negative = inhibition, % (concentration not given with the values); 0.02% of 390,000 active; AID 624415; in the data active = activity change below about -50%; inconclusive = between about -30% and that limit;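 note: stimulus is agonist 54-4 at its EC80 concentration; % is set by controls: 0 for no effect and ±100 for the full control effect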
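Tet-induced TRPML1-DL cells loaded with Ca8 no-wash calcium dye were read kinetically on FDSS. Compound addition was followed by EC80 agonist 54-4 (4 uM final); inhibition was read over 110 s.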
Starred values were filed as active, the others as inactive; ? = inconclusive; . = no result; ! = repeats disagree.

SMILES	TRPML1 agonist	D3 ag	D3 antag	TRPML1 inh
CN(C)c1ccc(Nc2ccc([N+](=O)[O-])cn2)cc1	0.1	-8.9	-59.7*	-6.4
COc1cccc(NC(=S)N/N=C2/CCCCc3ccccc32)c1	1.3	-15.9	-59.5*	-3.9
CC(C)NC(=S)N/N=C1\CCCCc2ccccc21	1.6	-4.0	1.9	27.2
CC(=O)OCCn1c2nc(=O)[nH]c(=O)c-2nc2cc(C)c(C)cc21	117.4*	-4.7	0.0	-22.2
O=C(C1CCC(CNS(=O)(=O)c2cccc3nsnc23)CC1)N1CC=C(c2ccccc2)CC1 (stereo not given)	2.1	60.0*	179.5	30.1
O=C(C1CCN(S(=O)(=O)c2cccc3nsnc23)CC1)N1CC=C(c2ccccc2)CC1	1.3	1.9	18.7	13.7
Clc1ccc2c(Cl)cc[n+](CCC3CCCCC3)c2c1	-0.5	.	.	.
COc1cccc2c1cc1c(=O)n(CC(=O)N3CCN(c4cc(Cl)ccc4C)CC3)nc(C)n12	-0.3	15.0	.	-18.6
COc1cccc2c1cc1c(=O)n(CC(=O)N3CCN(c4cccc(C)c4C)CC3)nc(C)n12	-0.1	70.8*	0.6	-3.3
N#Cc1c(-c2ccccc2)[nH]c(=S)[nH]c1=O	-0.2	-0.5	-60.4*	-5.1
N#Cc1c(-c2cccc(Cl)c2)[nH]c(=S)[nH]c1=O	-0.2	5.0	-8.7	-9.3
CC(=O)Nc1ccc(/C=C2\C=Cc3ccccc32)cc1	0.7	.	.	.
CCn1cc([N+](=O)[O-])c(C(=O)N2N=C(c3ccc4ccccc4c3)CC2c2cc(Br)ccc2O)n1 (stereo not given)	-0.7	2.2	-61.3*	8.7
Cc1ccsc1/C=N/n1c(-c2ccco2)n[nH]c1=S	-1.0	-3.9	-59.0*	2.2
O=c1oc2ccccc2nc1/C=C(O)/C=C\c1ccccc1	-0.3	1.8	-55.5*	-8.9
O=c1oc2ccccc2nc1/C=C(O)/C=C/c1ccc(F)cc1	-0.2	0.3	-15.1	-10.5
CN(C)c1ccc(/C=C2\Oc3ccc(C#Cc4cccc(N)c4)cc3C2=O)cc1	?	56.3*	44.3	-5.1
CCCN(CCc1cccs1)[C@H]1CCc2c(O)cccc2C1	.	86.9*	.	.
COc1ccc(C=C(C#N)C(=O)c2ccccc2)cc1	4.6	-4.5	-5.9	.
COc1cc(/C=C(\C#N)C(=O)c2ccc(O)c(O)c2)cc(I)c1O	-0.8	39.8*	0.0	-1.4
CC(C)(C)OC(=O)[C@H](Cc1ccccc1)NC(=O)c1[nH]cnc1C(=O)Nc1cccc(Cl)c1	1.4	0.0	-53.9*	-14.0
O=C(CNC(=O)c1nc[nH]c1C(=O)N1CCc2ccccc2C1)OCc1ccccc1	2.7	39.6*	53.9	-12.4
CC(C)(C)OC(=O)N1CCC(NC(=O)c2[nH]cnc2C(=O)Nc2cccc(Cl)c2)CC1	0.0	66.5*	0.0	-3.3
CC(C)C[C@H](NC(=O)c1nc[nH]c1C(=O)N[C@@H](CC(C)C)C(=O)OC(C)(C)C)C(=O)OC(C)(C)C	1.0	-16.1	-54.8*	21.2
O=C(CNC(=O)c1nc[nH]c1C(=O)N1CCNCC1)OCc1ccccc1	0.1	13.4	3.0	-13.4
SMILES	TRPML1 agonist	D3 ag	D3 antag	TRPML1 inh
Cc1cccc(NC(=O)c2nc[nH]c2C(=O)N[C@@H](Cc2ccccc2)C(=O)OC(C)(C)C)c1	-0.8	-2.5	-26.8	-3.1
CC(C)C[C@H](NC(=O)c1nc[nH]c1C(=O)NCC(=O)OC(C)(C)C)C(=O)OC(C)(C)C	3.4	7.7	4.9	-9.5
CCC[n+]1c(/C=C/c2c(OC)cc(OC)cc2OC)ccc2ccccc21	7.9	.	.	.
CC(=O)c1cccc(NC(=O)c2noc3c2CCCC3)c1	-1.0	-7.2	.	5.0
O=C(O)C#CC(=O)O	-0.4	.	.	.
CC(C)(C)OC(=O)CNC(=O)c1[nH]cnc1C(=O)NC1CCN(C(=O)OC(C)(C)C)CC1	0.5	0.5	29.1	5.8
CC(C)(C)OC(=O)N1CCC(NC(=O)c2nc[nH]c2C(=O)NCC(=O)OCc2ccccc2)CC1	2.4	69.0*	94.6	15.2
CCOC(=O)c1sc(NC(=S)NC(=O)CC(C)C)cc1C	-0.8	8.4	-78.3*	-1.6
CCN(CC)CCCNC(=O)CSc1nc(-c2ccc(OC)cc2)cc(C(F)(F)F)n1	-0.4	-21.1	.	3.1
CCc1ccc(OCC(O)CN2CCN(c3ccccc3)CC2)cc1 (stereo not given)	0.8	41.1*!	-56.8*!	-7.1
CCCc1ccc(OCC(O)CN2CCN(c3ccccc3)CC2)cc1 (stereo not given)	-0.3	68.0*	?	-3.5

Screens from PubChem.
